Here are results for 5 compounds from PubChem BioAssay.

Molecules are shown by their SMILES. Inconclusive results are not listed. The source made the active and inactive calls. Rule as the data show it, unless noted: active = response above about 15%; inactive = the rest.

Assay [1] can be described thus: yeast TOR pathway RPL19A-GFP modulators, primary screen, cell-based, S. cerevisiae, multiplex flow cytometry (AID 1862; in the data active = percent of DMSO control GFP below about 86%;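 also: lower values mimic rapamycin by blocking the RPL19A rise seen in DMSO cells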). The following applies: S. cerevisiae RPL19A-GFP strain, flow cytometry fluorescence, 3 h; at 10 µM; stronger effect = lower value. A general note: Flow cytometry measures light scatter and fluorescence of single cells or particles in a stream.
The nature of assay [2]: modulators of MEP2-GFP levels in yeast, primary screen, S. cerevisiae, multiplex flow cytometry (AID 1867;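 active = GFP response, as percent of the DMSO control, above the screen-wide mean plus 3 SD, about 139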;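 also: median GFP channel fluorescence of barcode-gated MEP2-GFP cells measured by flow cytometry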). The following applies: S. cerevisiae MEP2-GFP strain, 3 h, at 10 µM, stronger effect = higher value, 100% means same as DMSO wells.
Assay [3] is described as follows: modulators of CIT2-GFP expression in yeast, primary screen, S. cerevisiae, GFP fusion, multiplex flow cytometry (AID 1870;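 active = percent response above a set limit, the screen-wide mean plus 3 SD, cut at about 130% in these data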;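 also: barcoded CIT2-GFP strain pooled with four other GFP strains with rapamycin as positive control; median GFP fluorescence per well over plate mean of DMSO wells so 100% = DMSO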). The conditions noted are these: 3 h, at 10 µM, stronger effect = higher value.
Assay [4] is described as follows: modulators of LAP4-GFP expression in yeast, primary screen, S. cerevisiae, multiplex flow cytometry (AID 1873;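 active = GFP signal, as percent of the solvent control, above the screen mean plus 3 SD, about 149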). The following applies: 3 h, at 10 µM, stronger effect = higher value.
Assay [5] in a line: modulators of AGP1-GFP expression in yeast TOR pathway, primary screen, cell-based, multiplex flow cytometry, S. cerevisiae (AID 1887;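 active = GFP signal above the screen-wide mean plus 3 SD, that is over about 124.5% of the solvent control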;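 also: AGP1-GFP fusion strain of S. cerevisiae within a five-strain barcoded multiplex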). The conditions noted are these: 3 h, at 10 µM, stronger effect = higher value.
The nature of assay [6]: inhibitors of CD8+ T cell-vesicle binding, pilot screen, LFA-1/ICAM-1 modulator project, MLPCN validation set, flow cytometry (AID 2523;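 active = response below a set limit, under 55% cells CD8-positive and vesicle-bound, and CD8 cells' 90th-percentile brightness under 279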;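 as to vesicle binding response: mean PE anti-B7-1 fluorescence of CD8+ cells relative to row control; 100% = QL9-loaded vesicles with DMSO vehicle in the same plate row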). The conditions noted are these: 2C mouse CD8+ T cells, at 7 µM, stronger effect = lower value; double positive events: measured here: CD8+/vesicle+ event percentage.
The target in assay [7] is Integrin beta-1 (Homo sapiens) + Integrin alpha-4 (Homo sapiens) (UniProt P13612+P05556). Kind of assay: inhibition of HUTS-21 binding to VLA-4, pilot screen, VLA-4 allosteric modulator project, U937 cells, HUTS-21 mAb, flow cytometry, validation set (AID 2674;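 active = inhibition above 50%, about 3 SD of the validation set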;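 also: antibody binding induced by the VLA-4 ligand LDV present at three times its Kd; 0% = LDV ligand with antibody and no compound and 100% = antibody without LDV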). The following applies: HUTS-21 LIBS mAb binding, at 6.7 µM, stronger effect = higher value, binding induced by LDV ligand.

Assay [8] in a line: superoxide lowering in aged yeast cells, pilot screen, validation compound set (AID 2706;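 active = superoxide response below 65% of plate, a cut near 3 SD across the whole screen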;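 also: yeast exposed to compound for one week at 30 degrees C before staining; 100% = mean of all compound wells on the same plate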). The conditions noted are these: S. cerevisiae aging, superoxide DHE fluorescence; at 10 µM, stronger effect = lower value.
The target of assay [9] is Beta-adrenergic receptor kinase 1 (Homo sapiens) (UniProt P25098). Kind of assay: GRK2 binders displacing RNA aptamer, biochemical, validation, human GRK2, bead flow cytometry (AID 488806;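 active = aptamer binding inhibition above 30%, about 3 SD of noise from non-fluorescent compounds; inactive = inhibition at or below 30%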). The following applies: bead-bound GRK2, FAM-aptamer displacement, at 10 µM, stronger effect = higher value.
Assay [10] deals with AP-2 complex subunit beta (Homo sapiens) (UniProt P63010). Kind of assay: inhibitors of arrestin peptide binding to AP2, pilot screen, biochemical, validation set, GST-AP2 beads, flow cytometry (AID 504541;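 active = inhibition above 54%, about 3 SD of non-fluorescent compounds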;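 also: AP2 carries R879A mutation and is captured from E. coli lysate; bead-bound FITC arrestin peptide fluorescence measuring arrestin peptide binding to AP2; 0% = DMSO wells and 100% = excess unlabeled arrestin peptide control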). The following applies: FITC arrestin peptide, at 10 µM, stronger effect = higher value, AP2 beta2 appendage fragment, R879A mutant.
Assay [11] is described as follows: yeast V-ATPase proton transport modulators, S. cerevisiae, pHLuorin, HTS validation (AID 504600).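 Also: plate controls were DMSO for no effect and reference compound for full effect.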 The following applies: S. cerevisiae pHLuorin cytosolic pH, at 10 µM, stronger effect = higher value.
Assay [12] concerns anti-desmoglein-3 scFv antibody binding to human DSG3. Kind of assay: inhibitors of anti-DSG3 scFv binding to DSG3, pilot screen, biochemical, validation compound set, bead-based, flow cytometry (AID 588368;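 active = binding below the plate cutoff, the plate median minus 3 SD, with a reading above zero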;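 also: signal is the median channel fluorescence of bead-bound GFP antibody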). The following applies: Protein G beads, DSG3-Fc, scFv-GFP binding, at 10 µM, stronger effect = lower value.
Assay [13] is described as follows: inhibitors of fungal efflux pumps CDR1, CDR2, MDR1, pilot screen, validation compound set, multiplex, phenotypic (AID 588506;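 active = efflux inhibition above 0.42, the validation set average plus 4 SD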;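 also: Nile Red retained in cells so higher fluorescence means more efflux inhibition; 0 = negative control wells and 1 = enniatin B 25 µM full block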). The conditions noted are these: S. cerevisiae pump-expressing triplex, Nile Red efflux flow cytometry; at 10 µM; stronger effect = higher value; the pumps come from Candida albicans.
Assay [14] deals with ATP-binding cassette sub-family B member 6 (Homo sapiens) (UniProt Q9NP58). Kind of assay: ABCB6 transporter inhibitors, pilot screen, K562-ABCB6 cells, flow cytometry, validation set (AID 588550;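 active = inhibition above the screen-wide mean plus 3 SD, about 51%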;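 also: 0% = DMSO wells and 100% = benzethonium chloride 70 µM positive control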). The following applies: K562-ABCB6 porphyrin accumulation, 1 h, at 10 µM, stronger effect = higher value.
A short description of assay [15]: promoters of myeloid differentiation in arrested cells, primary screen, cell-based, GFP/MAC1 double positive, flow cytometry, validation set (AID 588685;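 active = differentiation response of at least 50%, scaled between solvent and reference control, from cells with both markers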;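 also: compound exposure lasts four days before antibody staining and flow analysis; 0% = DMSO wells and 100% = 5 µM fulvestrant positive control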). The conditions noted are these: ER-HoxA9 marrow cells, stronger effect = higher value, normalized: vehicle 0, fulvestrant 100.

Chain of AP-2 complex subunit beta (Homo sapiens) (P63010 whole entry, looked up, the tested form may be a part, one chain of several): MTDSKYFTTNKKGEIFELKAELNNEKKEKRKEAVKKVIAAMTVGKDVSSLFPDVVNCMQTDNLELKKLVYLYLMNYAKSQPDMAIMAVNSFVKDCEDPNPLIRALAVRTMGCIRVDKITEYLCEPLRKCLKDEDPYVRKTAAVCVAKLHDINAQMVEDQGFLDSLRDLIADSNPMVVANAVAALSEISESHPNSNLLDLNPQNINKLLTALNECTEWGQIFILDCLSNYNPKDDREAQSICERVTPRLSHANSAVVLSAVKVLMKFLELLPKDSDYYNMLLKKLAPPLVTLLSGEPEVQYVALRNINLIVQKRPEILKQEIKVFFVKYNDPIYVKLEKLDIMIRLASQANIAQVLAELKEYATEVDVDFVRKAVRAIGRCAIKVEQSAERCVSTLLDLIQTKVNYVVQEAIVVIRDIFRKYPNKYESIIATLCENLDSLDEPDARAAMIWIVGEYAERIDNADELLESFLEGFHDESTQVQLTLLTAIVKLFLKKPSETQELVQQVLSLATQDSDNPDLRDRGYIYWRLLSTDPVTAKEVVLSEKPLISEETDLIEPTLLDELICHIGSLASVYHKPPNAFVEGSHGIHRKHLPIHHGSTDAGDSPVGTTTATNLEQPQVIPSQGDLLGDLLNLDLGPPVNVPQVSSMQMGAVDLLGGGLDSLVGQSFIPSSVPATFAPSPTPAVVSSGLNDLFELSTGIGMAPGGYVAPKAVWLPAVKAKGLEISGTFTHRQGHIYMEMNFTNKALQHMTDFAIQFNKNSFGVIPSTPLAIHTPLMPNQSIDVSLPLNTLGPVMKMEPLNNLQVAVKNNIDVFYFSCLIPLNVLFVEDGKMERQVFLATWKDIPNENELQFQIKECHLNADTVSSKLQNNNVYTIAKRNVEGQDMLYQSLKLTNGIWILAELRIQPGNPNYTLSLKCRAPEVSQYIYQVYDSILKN
Chain of ATP-binding cassette sub-family B member 6 (Homo sapiens) (Q9NP58 whole entry, looked up): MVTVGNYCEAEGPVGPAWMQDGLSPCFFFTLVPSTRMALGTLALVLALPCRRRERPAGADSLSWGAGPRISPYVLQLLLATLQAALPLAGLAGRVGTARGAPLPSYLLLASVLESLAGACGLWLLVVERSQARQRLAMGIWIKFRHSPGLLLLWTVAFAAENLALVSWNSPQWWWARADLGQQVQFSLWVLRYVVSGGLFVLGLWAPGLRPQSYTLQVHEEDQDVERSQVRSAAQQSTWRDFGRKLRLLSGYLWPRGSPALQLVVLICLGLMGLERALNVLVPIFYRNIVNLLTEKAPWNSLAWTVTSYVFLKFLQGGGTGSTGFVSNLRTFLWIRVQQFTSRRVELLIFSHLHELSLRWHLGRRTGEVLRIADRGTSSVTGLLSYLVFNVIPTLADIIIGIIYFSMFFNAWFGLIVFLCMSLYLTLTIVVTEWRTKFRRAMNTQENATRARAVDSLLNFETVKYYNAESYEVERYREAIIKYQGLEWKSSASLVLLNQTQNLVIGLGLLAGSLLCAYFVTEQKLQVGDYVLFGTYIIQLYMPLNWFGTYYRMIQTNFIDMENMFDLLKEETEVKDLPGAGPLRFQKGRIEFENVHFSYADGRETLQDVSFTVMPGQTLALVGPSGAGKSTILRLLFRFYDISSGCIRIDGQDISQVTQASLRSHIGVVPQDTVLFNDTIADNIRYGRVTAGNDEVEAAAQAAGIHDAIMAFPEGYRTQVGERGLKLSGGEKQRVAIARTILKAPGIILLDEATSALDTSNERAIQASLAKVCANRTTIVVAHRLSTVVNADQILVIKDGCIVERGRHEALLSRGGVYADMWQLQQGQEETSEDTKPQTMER
Chain of Integrin beta-1 (Homo sapiens) + Integrin alpha-4 (Homo sapiens) (P05556 whole entry, looked up): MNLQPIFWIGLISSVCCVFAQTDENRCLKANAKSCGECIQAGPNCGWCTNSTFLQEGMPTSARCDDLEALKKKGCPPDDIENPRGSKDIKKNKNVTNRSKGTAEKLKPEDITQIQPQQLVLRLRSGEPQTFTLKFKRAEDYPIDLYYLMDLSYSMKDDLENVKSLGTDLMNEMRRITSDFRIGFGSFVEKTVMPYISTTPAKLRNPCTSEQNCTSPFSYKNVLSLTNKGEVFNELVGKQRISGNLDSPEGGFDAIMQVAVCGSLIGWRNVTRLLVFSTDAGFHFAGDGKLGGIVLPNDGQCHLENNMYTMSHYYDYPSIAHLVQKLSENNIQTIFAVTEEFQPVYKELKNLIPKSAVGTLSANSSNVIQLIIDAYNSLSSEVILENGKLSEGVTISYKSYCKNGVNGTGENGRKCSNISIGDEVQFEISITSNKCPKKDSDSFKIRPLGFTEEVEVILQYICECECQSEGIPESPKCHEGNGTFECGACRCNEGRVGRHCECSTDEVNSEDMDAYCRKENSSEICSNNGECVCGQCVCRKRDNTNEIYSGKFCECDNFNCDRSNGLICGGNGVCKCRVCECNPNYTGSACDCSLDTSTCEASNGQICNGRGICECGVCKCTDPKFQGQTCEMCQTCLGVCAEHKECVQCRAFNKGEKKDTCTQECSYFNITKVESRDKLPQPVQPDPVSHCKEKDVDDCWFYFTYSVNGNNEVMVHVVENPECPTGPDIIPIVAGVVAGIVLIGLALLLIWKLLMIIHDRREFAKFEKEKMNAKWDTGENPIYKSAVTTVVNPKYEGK
Chain of Integrin beta-1 (Homo sapiens) + Integrin alpha-4 (Homo sapiens) (P13612 whole entry, looked up): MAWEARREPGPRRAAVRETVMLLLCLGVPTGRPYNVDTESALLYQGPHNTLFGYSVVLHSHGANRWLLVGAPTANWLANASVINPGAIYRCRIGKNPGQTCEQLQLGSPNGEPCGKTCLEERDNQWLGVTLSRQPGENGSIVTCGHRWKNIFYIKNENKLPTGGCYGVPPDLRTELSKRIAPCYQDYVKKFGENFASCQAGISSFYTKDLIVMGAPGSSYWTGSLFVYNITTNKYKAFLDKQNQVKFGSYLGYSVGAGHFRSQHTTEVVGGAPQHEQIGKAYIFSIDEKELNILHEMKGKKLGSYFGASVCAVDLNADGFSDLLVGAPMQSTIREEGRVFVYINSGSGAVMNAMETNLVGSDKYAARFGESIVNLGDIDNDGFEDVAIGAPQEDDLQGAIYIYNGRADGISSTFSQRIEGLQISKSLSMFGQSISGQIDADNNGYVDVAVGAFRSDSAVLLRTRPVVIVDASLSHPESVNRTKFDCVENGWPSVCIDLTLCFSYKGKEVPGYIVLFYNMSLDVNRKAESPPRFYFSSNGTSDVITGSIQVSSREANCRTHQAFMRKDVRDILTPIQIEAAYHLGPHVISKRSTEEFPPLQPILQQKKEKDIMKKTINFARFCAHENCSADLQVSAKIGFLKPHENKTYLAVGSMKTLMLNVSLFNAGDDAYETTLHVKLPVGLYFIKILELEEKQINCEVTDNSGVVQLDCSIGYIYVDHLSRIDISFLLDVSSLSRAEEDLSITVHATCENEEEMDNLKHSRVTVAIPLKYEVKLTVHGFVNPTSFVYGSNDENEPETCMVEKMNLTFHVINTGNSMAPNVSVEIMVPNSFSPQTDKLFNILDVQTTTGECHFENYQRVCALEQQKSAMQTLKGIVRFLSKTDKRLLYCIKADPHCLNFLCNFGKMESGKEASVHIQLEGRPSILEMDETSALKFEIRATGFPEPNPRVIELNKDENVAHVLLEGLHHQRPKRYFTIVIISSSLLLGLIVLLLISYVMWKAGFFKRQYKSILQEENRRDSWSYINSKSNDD
Chain of Beta-adrenergic receptor kinase 1 (Homo sapiens) (P25098 whole entry, looked up): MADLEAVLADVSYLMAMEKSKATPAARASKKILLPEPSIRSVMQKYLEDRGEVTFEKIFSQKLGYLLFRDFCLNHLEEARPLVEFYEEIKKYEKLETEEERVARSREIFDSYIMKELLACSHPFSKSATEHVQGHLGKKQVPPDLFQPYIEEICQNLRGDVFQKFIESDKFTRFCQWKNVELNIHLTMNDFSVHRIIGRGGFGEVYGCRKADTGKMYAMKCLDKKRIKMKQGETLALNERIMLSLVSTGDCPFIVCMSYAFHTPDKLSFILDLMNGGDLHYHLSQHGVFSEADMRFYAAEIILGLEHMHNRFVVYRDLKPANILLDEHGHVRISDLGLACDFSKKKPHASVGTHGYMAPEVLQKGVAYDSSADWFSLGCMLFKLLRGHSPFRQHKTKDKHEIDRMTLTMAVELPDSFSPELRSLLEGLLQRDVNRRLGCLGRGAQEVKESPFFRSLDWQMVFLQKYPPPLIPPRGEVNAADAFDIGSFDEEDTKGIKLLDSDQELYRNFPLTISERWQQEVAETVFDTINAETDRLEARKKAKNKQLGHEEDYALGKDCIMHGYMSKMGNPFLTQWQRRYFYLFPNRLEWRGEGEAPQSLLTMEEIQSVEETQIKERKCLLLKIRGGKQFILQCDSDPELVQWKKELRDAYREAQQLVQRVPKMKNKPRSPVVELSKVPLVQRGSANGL

A word on the inhibition: it is the relative decrease from the control value, in per cent. In the case of `COC(=O)c1cc(-c2ccc(C)o2)nc2ccccc12`, the percent of DMSO control GFP in assay [1] was 101% (inactive). In addition, the GFP response vs DMSO was 95.9% (inactive) in assay [2] and 109% (inactive) in [4]. Besides, in assay [3], the percent response of DMSO control was 93.9% (inactive). In addition, the GFP response, % of DMSO in assay [5] was 78.2% (inactive). For the same compound, the double positive events in assay [6] was 45.1%. The vesicle binding response in [6] was 76.1% (inactive). The inhibition in assay [7] is -21.7% (inactive); in assay [10], 3.96% (inactive); in [14] it was 10% (inactive). The superoxide response (% of plate) in assay [8] is 109% (inactive). Besides, the aptamer binding inhibition in assay [9] is 5% (inactive). For the same compound, the response in assay [11] was 2% (inactive). The binding (% of control) in assay [12] is 108% (inactive). The efflux inhibition (fraction of control) in [13] is 0.94 (active). Besides, in [15], the differentiation response is -8.27% (inactive).
As for `COc1ccc(-c2cc3cc(OC)c(OC)cc3c(C)n2)cc1`, in assay [1], the percent of DMSO control GFP is 103% (inactive). The GFP response vs DMSO in assay [2] was 105% (inactive); in assay [4], 90.3% (inactive). Further, the percent response of DMSO control in assay [3] is 102% (inactive). In addition, the GFP response, % of DMSO in [5] is 90.7% (inactive). In assay [6], the double positive events worked out at 53.2%. The vesicle binding response in assay [6] was 149% (inactive). Moreover, the inhibition in assay [7] was 5.36% (inactive); in assay [10], 1.41% (inactive); in assay [14], -2% (inactive). In addition, the superoxide response (% of plate) in [8] was 96% (inactive). Further, the aptamer binding inhibition in [9] is 6% (inactive). In addition, the response in assay [11] was 1.33% (inactive). The binding (% of control) in assay [12] is 106% (inactive). The efflux inhibition (fraction of control) in assay [13] is -0.09 (inactive). In addition, the differentiation response in assay [15] was -8.27% (inactive).
As for `COc1ccc2nc(Nc3nc(CSc4ccc(C)cc4)cc(=O)[nH]3)nc(C)c2c1`, the percent of DMSO control GFP in [1] was 99% (inactive). For the same compound, the figures for the GFP response vs DMSO in [2] and in assay [4] were 103% (inactive) and 90.3% (inactive), respectively. Also, the percent response of DMSO control in assay [3] is 98.8% (inactive). For the same compound, the GFP response, % of DMSO in assay [5] was 104% (inactive). This compound came in with a double positive events in assay [6] of 63.5%. The vesicle binding response in [6] is 217% (inactive). Also, the inhibition in assay [7] was 8.15% (inactive); in assay [10], 8.24% (inactive); in assay [14], 6% (inactive). Also, the superoxide response (% of plate) in [8] is 104% (inactive). Further, in [9], the aptamer binding inhibition is 0% (inactive). The response in assay [11] was -0.97% (inactive). Moreover, the binding (% of control) in assay [12] is 103% (inactive). Moreover, the efflux inhibition (fraction of control) in assay [13] is -0.43 (inactive). For the same compound, in [15], the differentiation response is -24.4% (inactive).
On to `CO/N=C(\C(=O)N[C@@H]1C(=O)N2C(C(=O)O)=C(COC(C)=O)CS[C@H]12)c1csc(N)n1` (stereo in doubt), for which the percent of DMSO control GFP in assay [1] is 95.8% (inactive). Further, the results for the GFP response vs DMSO in assay [2] and in assay [4] were 99.9% (inactive) and 90.3% (inactive), respectively. In addition, the percent response of DMSO control in assay [3] is 94.9% (inactive). For the same compound, the GFP response, % of DMSO in assay [5] is 93.4% (inactive). In addition, the double positive events in assay [6] amounted to 61.1%. In assay [6], the vesicle binding response is 224% (inactive). Further, the inhibition in assay [7] is 5.36% (inactive); in [10] it was 2.47% (inactive); in assay [14] it was 11% (inactive). Besides, the superoxide response (% of plate) in assay [8] was 93.9% (inactive). Besides, in assay [9], the aptamer binding inhibition was 3% (inactive). The response in assay [11] is -3.75% (inactive). In addition, in assay [12], the binding (% of control) was 97.5% (inactive). Further, in [13], the efflux inhibition (fraction of control) is -0.09 (inactive). Also, the differentiation response in assay [15] is 6.26% (inactive).
In the case of `CC1=CC2(O)OCCN(CCO)C2=CC1=O` (stereo not given), the percent of DMSO control GFP in [1] is 103% (inactive). Further, the GFP response vs DMSO in assay [2] is 102% (inactive); in assay [4], 93.3% (inactive). The percent response of DMSO control in assay [3] is 101% (inactive). Also, the GFP response, % of DMSO in assay [5] was 97.9% (inactive). The compound also gave a double positive events in assay [6] of 56.9%. The vesicle binding response in assay [6] was 162% (inactive). In addition, the results for the inhibition in assay [7], in [10] and in assay [14] were -12.4% (inactive), -3.8% (inactive) and 7% (inactive), respectively. In addition, in [8], the superoxide response (% of plate) was 103% (inactive). For the same compound, the aptamer binding inhibition in [9] was 2% (inactive). The response in [11] was -1.28% (inactive). Also, the binding (% of control) in assay [12] is 102% (inactive). The efflux inhibition (fraction of control) in [13] was 0.29 (inactive). In assay [15], the differentiation response was 3.03% (inactive).
